# From PubChem BioAssay (EPA / NIEHS)
# Several values for one entry are separate records, joined by “and”; a condition that tells them apart may be missing. Equal entries are not always repeated. Activity calls are given as the source filed them. Rule for the calls: active = hit-call score of the fitted dose curve at least 0.9, where 1 is the maximum; inactive = score below 0.9.
# Biological target: Heat shock factor protein 1 (Homo sapiens) (UniProt Q00613)
# Assay: ATG_HSE_CIS: Attagene CIS-FACTORIAL HepG2 Assay for human Heat Shock Transcription Factor 1 (HSE) (AID 2282953)
# Conditions: HepG2 HSE cis-reporter, Attagene RNA transcription; actives raise or lower the signal
# Experimental: ATG_CIS is a cell-based, multiplexed-readout assay that uses HepG2, a human liver cell line, with measurements taken at 24 hours after chemical dosing in a 24-well plate.ATG_HSE_CIS is one of 52 assay component(s) measured or calculated from the ATG_CIS assay. It is designed to make measurements of mRNA induction, a form of inducible reporter, as detected with fluorescence intensity signals by Reverse transcription polymerase chain reaction (RT-PCR) and Capillary electrophoresis technology.Data from the assay component ATG_HSE_CIS was analyzed into 1 assay endpoint. This assay endpoint, ATG_HSE_CIS, was analyzed with bidirectional fitting relative to DMSO as the negative control and baseline of activity. Using a type of inducible reporter, measures of mRNA for gain or loss-of-signal activity can be used to understand the reporter gene at the transcription factor-level as they relate to the gene HSF1. Furthermore, this assay endpoint can be referred to as a primary readout, because this assay has produced multiple assay endpoints where this one serves a reporter gene function. To generalize the intended target to other relatable targets, this assay endpoint is annotated to the dna binding intended target family, where the subfamily is heat shock protein.
# Human liver HepG2 cells are transiently transfected with multiple reporter transcription units (MRTUs) in 6-well plates using FuGene 6 reagent (Roche; 3 ml FuGene/1 mg DNA). The MRTU constructs are regulated by a cis-regulating element (promoter). […] A major difference between the CIS and TRANS system is that in CIS activities of endogenous TFs are measured, whereas the TRANS assay evaluates changes in activities of exogenous, chimeric NR-Gal4 proteins. […] At the end of 24 hour incubation, total RNA was isolated using TriZol reagent (Invitrogen). The isolated RNA is then reverse-transcribed using oligo(dT) primer and Mo-MLV reverse transcriptase (Invitrogen) with DNAse I (Ambion) treatment for 30 min. The one-tenth of the produced cDNA was amplified by PCR using Taq DNA polymerase (Invitrogen) and two reporter sequence-specific primers. The PCR products were fluorescently labeled by primer extension with 6-arboxyfluorescein (6-FAM) 5'-labeled reporter sequence-specific primer (2 min at 95 C, 20 s at 68 C and 10 min at 72 C) and these products were digested with 5U of HpaI (New England Biolabs) for 2h at 37 C. The fragments were purified using Qiaquick PCR columns (Qiagen), analyzed on an ABI 3130xL genetic analyzer (Applied Biosystems) with peak positions identified by using a set of X-rhodamine (ROX)-labeled MapMarker1000 molecular weight standards (BioVentures). The raw capillary electrophoresis data was processed using Attagraph software (Attagene).
# Chain of Heat shock factor protein 1 (Homo sapiens) (Q00613 whole entry, looked up): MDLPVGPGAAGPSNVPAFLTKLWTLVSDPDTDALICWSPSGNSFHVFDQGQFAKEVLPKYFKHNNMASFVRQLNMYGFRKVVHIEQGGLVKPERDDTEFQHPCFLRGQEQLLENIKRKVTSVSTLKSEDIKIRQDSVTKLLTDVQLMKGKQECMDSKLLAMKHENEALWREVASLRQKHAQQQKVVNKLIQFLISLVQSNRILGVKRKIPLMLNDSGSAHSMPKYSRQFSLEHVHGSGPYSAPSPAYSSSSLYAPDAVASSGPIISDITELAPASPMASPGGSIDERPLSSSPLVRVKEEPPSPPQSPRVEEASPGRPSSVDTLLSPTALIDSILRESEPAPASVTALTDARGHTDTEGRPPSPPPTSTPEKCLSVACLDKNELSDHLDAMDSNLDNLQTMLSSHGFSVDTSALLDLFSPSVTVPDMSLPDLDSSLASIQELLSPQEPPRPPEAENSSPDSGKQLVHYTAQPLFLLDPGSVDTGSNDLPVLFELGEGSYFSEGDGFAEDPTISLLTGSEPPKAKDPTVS
Compound,outcome,AC50
CCOP(=S)(OCC)Oc1ccc(Cl)cc1Cl,inactive,
OC(Cc1ccccc1Cl)(Cn1[nH]cnc1=S)C1(Cl)CC1 (stereo not given),,140 µM (active)
CC(O)(CS(=O)(=O)c1ccc(F)cc1)C(=O)Nc1ccc(C#N)c(C(F)(F)F)c1 (stereo not given),inactive,
C[CH2][Hg][S]c1ccccc1C(=O)O,inactive,
N#Cc1cccnc1,inactive,
c1ccc2c(c1)Oc1ccccc1O2,inactive,
Clc1cc(C(Cl)(Cl)Cl)cnc1Cl,inactive,
Clc1cnc(Oc2ccc(Oc3ncc(Cl)cc3Cl)cc2)c(Cl)c1,inactive,
OC(c1ccc(Cl)cc1)(c1ccc(Cl)cc1)c1cccnc1,inactive,
O=C(O)C1(c2ccc3c(c2)OC[C@H](Cc2ccc(-c4ccccc4)cc2)[C@H]3O)CCCC1,inactive,
O=CCCl,,48.6 µM (active)
Cc1cc(Cl)ccc1N,inactive,
COc1ccccc1N,inactive,
C=C(C)C(=O)OCCCCOC(=O)C(=C)C,inactive,
O=[N+]([O-])c1cc([As](=O)(O)O)ccc1O,inactive,
COC(=O)c1cc(Oc2ccc(Cl)cc2Cl)ccc1[N+](=O)[O-],inactive,
CCCCN(CCCCO)N=O,inactive,
O=C(O)c1cc(I)cc(I)c1I,inactive,
CC(=O)CN(CC(C)=O)N=O,inactive,
CC(C)CP(=S)(S)CC(C)C,inactive,

Compound,outcome,AC50
N#Cc1ccc(Cl)cc1,inactive,
C=C(C)[C@@H]1CC=C(C=O)CC1,inactive,
C=CCN=C=S,inactive,
CC(=O)C(F)(F)C(F)(F)F,inactive,
CCCCC(CC)COC(=O)Cl (stereo not given),inactive,
C[C@]12CC[C@@H](O)C[C@@H]1CC[C@@H]1[C@@H]2CC[C@]2(C)C(=O)CC[C@@H]12,inactive,
CCOC(=O)Cc1ccccc1,inactive,
O=C1C[C@@H]2OCC=C3CN4CC[C@]56c7ccccc7N1[C@H]5[C@H]2[C@H]3C[C@H]46,inactive,
CC(C)(COCC1CO1)COCC1CO1 (stereo not given),inactive,
O=C=Nc1ccc(Cl)cc1,inactive,
CCCCN(CCCC)C(=S)S,,47.9 µM (active)
O=c1oc2ccccc2c(O)c1C(CC(O)c1ccc(-c2ccc(Br)cc2)cc1)c1ccccc1 (stereo not given),,48.7 µM (active) and 59.6 µM (active)
N#CCC#N,inactive,
O=NN1CCCCCCC1,inactive,
CCOC(=O)OC1=C(c2cc(C)ccc2C)C(=O)NC12CCC(OC)CC2 (stereo not given),inactive,
C=CC(Cl)CCl (stereo not given),inactive,
O=C(O)CC(O)(CC(=O)O)C(=O)O,inactive,
CC(C)(C)c1ccc(CCOc2ncnc3ccccc23)cc1,inactive,
BrCc1ccc(Br)cc1,inactive,
C#CCO,inactive,
